Measured values: the supplement of paper PMC10849652
About 8,800 targets were measured; listed, in parts, are those with a hit and a random draw of the rest. About 0.5% of all pairs of compound and target were hits.

What was measured:
Assay in all cases: log2 fold change, soluble protein after heating vs DMSO (PISA); higher = thermal stabilisation; K562 lysate, 10 uM; active = over 0.2 and 3.5 SD of the protein, either way, in both replicates (recomputed)
alvocidib = compound: CN1CC[C@H](c2c(O)cc(O)c3c(=O)cc(-c4ccccc4Cl)oc23)[C@H](O)C1 [alvocidib]
Outline: (§1)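 K562 pellets were dounce-homogenised in PBS pH 7.4 with 1 mM MgCl2, and the crude extract at 1 mg/mL protein was treated with 10 μM compound for 30 min. Aliquots were heated for 3 min across 48°C-58°C, pooled, and brought to 0.5% NP-40 at 4°C; soluble protein was the supernatant after 21,000xg for 90 min. Soluble protein was quantified by TMTpro 16plex LC-MS/MS with channel sums equalised, and reported as log2 fold change in thermal stability against DMSO controls, with values from duplicates.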

Tubastatin A = compound: CN1CCc2c(c3ccccc3n2Cc2ccc(C(=O)NO)cc2)C1 [Tubastatin A]
Outline: as §1

[1] = compound: CNC(=O)C1=CC=CC=C1NC2=NC(=NC=C2Cl)NC3=C(C=C(C=C3)N4CCOCC4)OC
Outline: as §1

defactinib = compound: CNC(=O)c1ccc(Nc2ncc(C(F)(F)F)c(NCc3nccnc3N(C)S(C)(=O)=O)n2)cc1 [defactinib]
Outline: as §1

[2] = compound: CNc1nc(-c2ccc3c(N)n[nH]c3c2)cc(N2C[C@@H](C(=O)NC3CCCCC3)CC[C@H]2C)n1
Outline: as §1

encorafenib = compound: COC(=O)N[C@@H](C)CNc1nccc(-c2cn(C(C)C)nc2-c2cc(Cl)cc(NS(C)(=O)=O)c2F)n1 [encorafenib]
Outline: as §1

[3] = compound: COC(=O)[C@H](CCSC)NC(=O)C1=C(C=C(C=C1)NC[C@H](CS)N)C2=CC=CC=C2
Outline: as §1

alisertib = compound: COc1cc(Nc2ncc3c(n2)-c2ccc(Cl)cc2C(c2c(F)cccc2OC)=NC3)ccc1C(=O)O [alisertib]
Outline: as §1

[4] = compound: COc1cc2nc(-c3cc(F)ccc3O)nc(N[C@@H]3CNC[C@H]3C(C)(C)O)c2cc1OC
Outline: as §1

gefitinib = compound: COc1cc2ncnc(Nc3ccc(F)c(Cl)c3)c2cc1OCCCN1CCOCC1 [gefitinib]
Outline: as §1

lapatinib = compound: CS(=O)(=O)CCNCc1ccc(-c2ccc3ncnc(Nc4ccc(OCc5cccc(F)c5)c(Cl)c4)c3c2)o1 [lapatinib]
Outline: as §1

pictilisib = compound: CS(=O)(=O)N1CCN(Cc2cc3nc(-c4cccc5[nH]ncc45)nc(N4CCOCC4)c3s2)CC1 [pictilisib]
Outline: as §1

crizotinib = compound: C[C@@H](Oc1cc(-c2cnn(C3CCNCC3)c2)cnc1N)c1c(Cl)ccc(F)c1Cl [crizotinib]
Outline: as §1

[5] = compound: C[C@H](C1=CC=C(C=C1)C(=O)NC2=C3C=CNC3=NC=C2)N
Outline: as §1

duvelisib = compound: C[C@H](Nc1ncnc2nc[nH]c12)c1cc2cccc(Cl)c2c(=O)n1-c1ccccc1 [duvelisib]
Outline: as §1

gandotinib = compound: Cc1cc(Nc2cc(CN3CCOCC3)c3nc(C)c(Cc4ccc(Cl)cc4F)n3n2)n[nH]1 [gandotinib]
Outline: as §1

tozasertib = compound: Cc1cc(Nc2cc(N3CCN(C)CC3)nc(Sc3ccc(NC(=O)C4CC4)cc3)n2)n[nH]1 [tozasertib]
Outline: as §1

doramapimod = compound: Cc1ccc(-n2nc(C(C)(C)C)cc2NC(=O)Nc2ccc(OCCN3CCOCC3)c3ccccc23)cc1 [doramapimod]
Outline: as §1

bafetinib = compound: Cc1ccc(NC(=O)c2ccc(CN3CC[C@H](N(C)C)C3)c(C(F)(F)F)c2)cc1Nc1nccc(-c2cncnc2)n1 [bafetinib]
Outline: as §1

[6] = compound: Cc1cccc(CC(=O)N2CCc3c2ccc(-c2cn(C)c4ncnc(N)c24)c3F)n1
Outline: as §1

Measured: log2 fold change

NFATC1 (UniProt O95644)
UniProt O95644, sequence (O95644 whole entry, looked up): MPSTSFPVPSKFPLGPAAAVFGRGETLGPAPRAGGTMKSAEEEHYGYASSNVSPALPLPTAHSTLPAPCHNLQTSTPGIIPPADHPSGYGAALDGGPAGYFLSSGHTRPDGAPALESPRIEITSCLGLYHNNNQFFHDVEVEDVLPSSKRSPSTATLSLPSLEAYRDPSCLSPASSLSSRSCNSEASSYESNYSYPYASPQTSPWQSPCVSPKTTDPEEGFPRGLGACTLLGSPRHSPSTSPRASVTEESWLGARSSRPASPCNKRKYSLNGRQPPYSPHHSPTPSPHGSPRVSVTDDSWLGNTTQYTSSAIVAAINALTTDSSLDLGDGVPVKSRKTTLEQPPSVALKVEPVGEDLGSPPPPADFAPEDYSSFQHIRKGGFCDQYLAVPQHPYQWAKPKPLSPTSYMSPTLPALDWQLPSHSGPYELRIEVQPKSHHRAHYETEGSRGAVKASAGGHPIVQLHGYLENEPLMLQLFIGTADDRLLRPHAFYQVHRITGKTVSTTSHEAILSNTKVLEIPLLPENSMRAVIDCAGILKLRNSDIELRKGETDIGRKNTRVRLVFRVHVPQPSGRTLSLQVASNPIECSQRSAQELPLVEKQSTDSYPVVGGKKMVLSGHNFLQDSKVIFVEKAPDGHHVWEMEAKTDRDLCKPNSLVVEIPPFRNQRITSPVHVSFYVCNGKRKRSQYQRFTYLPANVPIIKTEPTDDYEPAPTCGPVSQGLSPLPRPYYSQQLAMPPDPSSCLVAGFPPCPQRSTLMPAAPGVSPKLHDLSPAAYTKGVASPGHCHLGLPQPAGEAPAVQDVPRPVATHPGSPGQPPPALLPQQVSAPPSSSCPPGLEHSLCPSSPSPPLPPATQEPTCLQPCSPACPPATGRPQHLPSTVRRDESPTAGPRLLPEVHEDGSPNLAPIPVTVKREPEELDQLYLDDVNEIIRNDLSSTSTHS
inactive: alvocidib -0.024 | Tubastatin A -0.138 | [1] 0.124 | defactinib -0.012 | [2] -0.031 | encorafenib -0.071 | [3] 0.048 | alisertib -0.025 | [4] 0.001 | gefitinib 0.027 | lapatinib -0.003 | pictilisib -0.088 | crizotinib -0.111 | [5] -0.136 | duvelisib 0.007 | gandotinib 0.132 | tozasertib -0.002 | doramapimod 0.017 | bafetinib -0.043 | [6] 0.179

NUP210 (UniProt Q8TEM1)
inactive: alvocidib 0.014 | Tubastatin A 0.107 | [1] -0.061 | defactinib 0.035 | [2] -0.011 | encorafenib 0.086 | [3] 0.145 | alisertib 0.009 | [4] 0.002 | gefitinib 0.003 | lapatinib -0.074 | pictilisib -0.076 | crizotinib -0.028 | [5] -0.034 | duvelisib 0.013 | gandotinib -0.08 | tozasertib -0.012 | doramapimod -0.017 | bafetinib -0.007 | [6] 0.044

OGFR (UniProt Q9NZT2)
inactive: alvocidib 0.022 | Tubastatin A -0.089 | [1] 0.002 | defactinib -0.015 | [2] -0.03 | encorafenib 0.02 | [3] 0.089 | alisertib -0.003 | [4] -0.003 | gefitinib -0.004 | lapatinib 0.014 | pictilisib -0.012 | crizotinib 0.052 | [5] 0.128 | duvelisib -0.008 | gandotinib -0.062 | tozasertib -0.043 | doramapimod -0.012 | bafetinib 0.043 | [6] -0.037

NCAPH2 (UniProt Q6IBW4)
UniProt Q6IBW4, sequence (Q6IBW4 whole entry, looked up): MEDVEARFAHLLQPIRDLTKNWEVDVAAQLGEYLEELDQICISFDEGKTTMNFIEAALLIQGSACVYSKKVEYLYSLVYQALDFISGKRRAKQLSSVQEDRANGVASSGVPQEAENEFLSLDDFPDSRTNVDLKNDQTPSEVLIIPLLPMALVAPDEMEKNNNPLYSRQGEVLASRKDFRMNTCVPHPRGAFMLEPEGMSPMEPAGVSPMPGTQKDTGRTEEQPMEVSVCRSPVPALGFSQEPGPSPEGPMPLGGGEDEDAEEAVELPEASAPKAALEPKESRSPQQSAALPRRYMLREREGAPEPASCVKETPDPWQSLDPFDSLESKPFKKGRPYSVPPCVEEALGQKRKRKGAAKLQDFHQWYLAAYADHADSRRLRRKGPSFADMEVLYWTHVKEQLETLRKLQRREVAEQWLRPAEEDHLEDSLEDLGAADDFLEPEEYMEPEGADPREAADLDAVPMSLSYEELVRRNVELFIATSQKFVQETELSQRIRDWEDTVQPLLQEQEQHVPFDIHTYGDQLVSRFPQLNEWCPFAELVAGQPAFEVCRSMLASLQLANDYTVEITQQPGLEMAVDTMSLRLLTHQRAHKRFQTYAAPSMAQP
inactive: alvocidib 0.038 | Tubastatin A -0.193 | [1] 0 | defactinib 0.005 | [2] -0.084 | encorafenib 0.064 | [3] -0.039 | alisertib -0.027 | [4] 0.01 | gefitinib -0.048 | lapatinib -0.075 | pictilisib -0.023 | crizotinib -0.04 | [5] -0.01 | duvelisib -0.03 | gandotinib -0.052 | tozasertib 0.058 | doramapimod -0.051 | bafetinib -0.036 | [6] 0.185

NUP133 (UniProt Q8WUM0)
UniProt Q8WUM0, sequence (Q8WUM0 whole entry, looked up): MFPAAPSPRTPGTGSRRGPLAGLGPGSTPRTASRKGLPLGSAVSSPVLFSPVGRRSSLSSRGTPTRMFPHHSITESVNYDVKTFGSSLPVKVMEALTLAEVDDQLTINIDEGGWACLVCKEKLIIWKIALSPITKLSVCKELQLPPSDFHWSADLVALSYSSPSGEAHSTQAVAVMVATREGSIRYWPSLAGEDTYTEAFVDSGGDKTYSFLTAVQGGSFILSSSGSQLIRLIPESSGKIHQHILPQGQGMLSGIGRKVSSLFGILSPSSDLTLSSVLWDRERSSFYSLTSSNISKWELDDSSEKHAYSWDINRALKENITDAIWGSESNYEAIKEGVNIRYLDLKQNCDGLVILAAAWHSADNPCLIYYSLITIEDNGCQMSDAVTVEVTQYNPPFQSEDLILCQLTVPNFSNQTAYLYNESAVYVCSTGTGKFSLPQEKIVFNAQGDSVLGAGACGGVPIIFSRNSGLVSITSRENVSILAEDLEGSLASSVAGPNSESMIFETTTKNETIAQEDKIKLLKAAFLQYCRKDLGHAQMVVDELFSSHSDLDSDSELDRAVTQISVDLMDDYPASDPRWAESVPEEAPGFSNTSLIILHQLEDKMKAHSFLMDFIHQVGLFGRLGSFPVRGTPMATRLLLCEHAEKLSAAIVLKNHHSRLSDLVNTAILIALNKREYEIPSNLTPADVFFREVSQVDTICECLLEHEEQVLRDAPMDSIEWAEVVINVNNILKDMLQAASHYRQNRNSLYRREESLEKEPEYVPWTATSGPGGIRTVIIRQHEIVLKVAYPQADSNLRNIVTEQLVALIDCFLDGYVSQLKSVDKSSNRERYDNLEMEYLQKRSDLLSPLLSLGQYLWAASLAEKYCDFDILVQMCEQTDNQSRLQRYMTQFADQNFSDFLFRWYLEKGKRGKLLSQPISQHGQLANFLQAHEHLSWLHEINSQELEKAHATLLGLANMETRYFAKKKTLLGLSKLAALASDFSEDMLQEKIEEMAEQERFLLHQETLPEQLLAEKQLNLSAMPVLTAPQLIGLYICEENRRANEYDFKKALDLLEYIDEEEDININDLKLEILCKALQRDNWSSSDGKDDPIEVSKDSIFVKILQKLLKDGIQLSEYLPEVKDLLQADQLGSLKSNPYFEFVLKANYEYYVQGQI
inactive: alvocidib -0.08 | Tubastatin A -0.111 | [1] -0.007 | defactinib 0.035 | [2] -0.028 | encorafenib 0.039 | [3] 0.002 | alisertib -0.009 | [4] 0.011 | gefitinib -0.003 | lapatinib -0.007 | pictilisib -0.01 | crizotinib -0.093 | [5] -0.075 | duvelisib -0.01 | tozasertib 0.042 | doramapimod 0.061 | bafetinib -0.074 | [6] 0.218
active: gandotinib 0.251

MSI2 (UniProt Q96DH6)
UniProt Q96DH6, sequence (Q96DH6 whole entry, looked up): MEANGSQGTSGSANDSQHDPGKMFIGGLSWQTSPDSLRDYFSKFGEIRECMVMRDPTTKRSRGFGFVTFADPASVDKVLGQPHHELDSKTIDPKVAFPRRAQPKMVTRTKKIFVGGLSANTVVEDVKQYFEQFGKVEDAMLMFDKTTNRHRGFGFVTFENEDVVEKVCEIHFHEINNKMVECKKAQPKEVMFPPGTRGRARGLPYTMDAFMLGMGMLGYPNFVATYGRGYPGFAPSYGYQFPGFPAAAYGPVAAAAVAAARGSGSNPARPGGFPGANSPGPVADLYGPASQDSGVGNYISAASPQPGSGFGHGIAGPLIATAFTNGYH
active: doramapimod -0.23
inactive: alvocidib 0.035 | Tubastatin A -0.082 | [1] -0.04 | defactinib 0.076 | [2] -0.012 | encorafenib 0.144 | [3] -0.023 | alisertib 0.026 | [4] -0.012 | gefitinib -0.031 | lapatinib 0 | pictilisib -0.057 | crizotinib 0.036 | [5] 0.024 | duvelisib -0.052 | gandotinib -0.031 | tozasertib 0.01 | bafetinib -0.066 | [6] 0.07

NIT2 (UniProt Q9NQR4)
UniProt Q9NQR4, sequence (Q9NQR4 whole entry, looked up): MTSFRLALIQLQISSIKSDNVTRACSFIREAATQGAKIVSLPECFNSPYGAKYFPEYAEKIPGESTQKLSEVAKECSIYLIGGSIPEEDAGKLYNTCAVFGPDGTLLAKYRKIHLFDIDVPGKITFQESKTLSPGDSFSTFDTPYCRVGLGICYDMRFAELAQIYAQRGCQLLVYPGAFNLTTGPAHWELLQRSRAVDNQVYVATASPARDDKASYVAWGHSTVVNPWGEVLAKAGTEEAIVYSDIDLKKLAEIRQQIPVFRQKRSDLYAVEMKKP
inactive: alvocidib 0.046 | Tubastatin A 0.047 | [1] -0.003 | defactinib -0.05 | [2] 0.013 | encorafenib -0.032 | [3] 0.082 | alisertib 0.012 | [4] 0.019 | gefitinib -0.017 | lapatinib 0.002 | pictilisib -0.048 | crizotinib -0.026 | [5] -0.008 | duvelisib 0.011 | gandotinib -0.01 | tozasertib 0.002 | doramapimod -0.023 | bafetinib 0.011 | [6] -0.06

NPM3 (UniProt O75607)
UniProt O75607, sequence (O75607 whole entry, looked up): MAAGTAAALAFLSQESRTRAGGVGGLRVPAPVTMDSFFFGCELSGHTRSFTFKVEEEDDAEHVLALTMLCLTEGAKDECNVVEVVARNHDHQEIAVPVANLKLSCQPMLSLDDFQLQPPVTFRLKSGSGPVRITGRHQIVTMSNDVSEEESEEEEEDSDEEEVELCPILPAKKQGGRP
inactive: alvocidib -0.04 | Tubastatin A 0.015 | [1] -0.017 | defactinib 0.062 | [2] 0.011 | encorafenib 0.012 | [3] 0.028 | alisertib -0.002 | [4] 0.023 | gefitinib -0.015 | lapatinib 0.087 | pictilisib 0.053 | crizotinib -0.02 | [5] -0.201 | duvelisib 0.014 | gandotinib 0.068 | tozasertib -0.036 | doramapimod 0.027 | bafetinib 0.04 | [6] 0.164

NNMT (UniProt P40261)
UniProt P40261, sequence (P40261 whole entry, looked up): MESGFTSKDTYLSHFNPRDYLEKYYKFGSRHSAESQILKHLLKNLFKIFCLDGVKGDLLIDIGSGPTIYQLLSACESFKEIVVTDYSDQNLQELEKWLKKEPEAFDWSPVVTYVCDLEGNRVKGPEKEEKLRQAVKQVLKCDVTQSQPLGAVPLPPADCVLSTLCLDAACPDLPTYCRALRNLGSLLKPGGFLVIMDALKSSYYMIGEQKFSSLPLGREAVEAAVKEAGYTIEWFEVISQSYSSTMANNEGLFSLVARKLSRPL
active: [3] -0.317
inactive: alvocidib -0.001 | Tubastatin A -0.03 | [1] 0 | defactinib -0.049 | [2] -0.086 | encorafenib 0.043 | alisertib 0 | [4] 0.009 | gefitinib 0.004 | lapatinib -0.017 | pictilisib 0.037 | crizotinib -0.065 | [5] -0.072 | duvelisib 0.066 | gandotinib 0.015 | tozasertib 0 | doramapimod 0.013 | bafetinib -0.066 | [6] -0.001

MRPL58 (UniProt Q14197)
active: [5] 0.365
inactive: alvocidib 0 | Tubastatin A -0.065 | [1] 0.027 | defactinib -0.045 | [2] 0.033 | encorafenib 0.011 | [3] -0.078 | alisertib -0.021 | [4] -0.02 | gefitinib -0.04 | lapatinib 0.035 | pictilisib -0.034 | crizotinib -0.063 | duvelisib -0.034 | gandotinib -0.009 | tozasertib 0.045 | doramapimod -0.026 | bafetinib -0.03 | [6] -0.119

NFKBIE (UniProt O00221)
UniProt O00221, sequence (O00221 whole entry, looked up): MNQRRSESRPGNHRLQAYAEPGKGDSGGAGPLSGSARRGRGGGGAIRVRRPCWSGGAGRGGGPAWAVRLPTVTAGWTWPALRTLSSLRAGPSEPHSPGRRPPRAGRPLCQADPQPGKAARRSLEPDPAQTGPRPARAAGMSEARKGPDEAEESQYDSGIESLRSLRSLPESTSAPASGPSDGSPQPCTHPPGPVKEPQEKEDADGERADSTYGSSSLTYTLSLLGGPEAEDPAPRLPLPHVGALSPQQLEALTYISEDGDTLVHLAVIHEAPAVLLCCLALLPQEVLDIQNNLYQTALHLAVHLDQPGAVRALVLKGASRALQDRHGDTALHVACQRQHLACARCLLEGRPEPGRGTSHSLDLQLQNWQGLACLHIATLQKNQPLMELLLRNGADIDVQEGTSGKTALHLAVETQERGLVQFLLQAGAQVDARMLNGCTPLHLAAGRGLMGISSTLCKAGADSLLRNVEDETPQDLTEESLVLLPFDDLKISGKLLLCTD
inactive: alvocidib -0.068 | Tubastatin A 0.029 | [1] 0.055 | defactinib 0.054 | [2] 0.013 | encorafenib 0.038 | [3] -0.14 | alisertib 0.047 | [4] -0.03 | gefitinib 0.014 | lapatinib 0.03 | pictilisib 0.002 | crizotinib -0.027 | [5] 0.066 | duvelisib 0.03 | gandotinib -0.02 | tozasertib 0.07 | doramapimod 0.031 | bafetinib 0.012 | [6] 0.096

MYCBP (UniProt Q99417)
UniProt Q99417, sequence (Q99417 whole entry, looked up): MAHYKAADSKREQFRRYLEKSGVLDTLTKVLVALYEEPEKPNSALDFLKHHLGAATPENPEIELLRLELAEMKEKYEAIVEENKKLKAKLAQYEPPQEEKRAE
inactive: alvocidib -0.244 | Tubastatin A 0.045 | [1] -0.02 | defactinib 0.022 | [2] -0.031 | encorafenib 0.005 | [3] -0.069 | alisertib 0.022 | [4] -0.001 | gefitinib -0.029 | lapatinib 0.01 | pictilisib -0.052 | crizotinib 0.003 | duvelisib 0.02 | gandotinib 0.105 | tozasertib 0.028 | doramapimod 0.008 | bafetinib -0.018 | [6] 0.182
active: [5] -0.498
